Among the data in PubChem BioAssay (Tox21) are Potency values, retold here.

Experiment [1] can be described thus: Nuclear factor erythroid 2-related factor 2/antioxidant responsive element (Nrf2/ARE) small molecule agonists: luciferase reporter gene qHTS assay in human keratinocytes (AID 1919969). Also: nearly all actives have a fitted effect of over 35% in size. Also: potency is read from the fitted curve at half-maximal effect.
For experiment [2], the target named is Gonadotropin-releasing hormone receptor (Homo sapiens) (UniProt P30968). The experiment can be described thus: Human gonadotropin-releasing hormone receptor (GnRHR) small molecule agonists, calcium flux assay in GnRHR-HEK293 cells (AID 1920063). Also: nearly all actives have a fitted effect of over 35% in size. Also: potency is read from the fitted curve at half-maximal effect. The essentials: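 Fluorescence kinetics (480 nm excitation, 540 nm emission; 3 min, 1 s steps) report calcium mobilisation in human GnRHR-HEK293 cells in agonist mode. Dye incubation: 1 h, 37 C.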

Experiment [3] deals with KiSS-1 receptor (Homo sapiens) (UniProt Q969F8). As to the kind of experiment: Human kisspeptin (KISS1R) small molecule agonists, calcium flux assay in KISS1R-HEK293 cells (AID 1920064; active = well fitted activation curve with a large enough effect in the repeat runs; also: potency is read from the fitted curve at half-maximal effect). The essentials: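 Measures KISS1R agonism through calcium-sensitive dye fluorescence in stably transfected HEK293 cells, read for 3 min after pin-tool compound delivery; 15-point titrations in triplicate.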

The nature of experiment [4]: G protein-coupled receptor (GPCR) small molecule agonists, calcium flux assay: HEK293 wild type cell line counter screen (AID 1920065). Also: potency is read from the fitted curve at half-maximal effect. The procedure, abridged:
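Readout: fluorescence at 480 nm excitation/540 nm emission, sampled at 1 s intervals for 3 min. Cells had been cultured 18 h, then dye-loaded 1 h at 37 C before compound or ATP addition.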

The nature of experiment [5]: p53 small molecule agonists, cell-based qHTS assay with rat liver microsomes (AID 1963578). The procedure, abridged:
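Read-out is beta-lactamase reporter fluorescence (LiveBLAzer, 2 h, room temperature, dark) in p53RE-bla cells treated 16 h at 37 C with compound, rat liver microsomes and NADPH, both 0.5 mg/mL final.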

Experiment [6] in a line: p53 small molecule agonists, cell-based qHTS assay with human liver microsomes: qHTS cell viability counter screen (AID 1963579). Also: nearly all actives have a fitted effect of over 45% in size. The procedure, abridged: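 Cells carrying the p53 response-element beta-lactamase reporter are treated for 16 h at 37 C with test compounds in the presence of human liver microsomes and NADPH (both 0.5 mg/mL final); ATP-based CellTiter-Glo luminescence then reports viability.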

A short description of experiment [7]: p53 small molecule agonists, cell-based qHTS assay with rat liver microsomes: qHTS cell viability counter screen (AID 1963580). Also: nearly all actives have a fitted effect of over 45% in size. The essentials:
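HCT-116 p53RE-bla, 4,000 cells/well, 5 h pre-incubation; cpd + rat liver microsomes 0.5 mg/mL + NADPH 0.5 mg/mL (final); 16 h, 37 C; CellTiter-Glo, 30 min RT; luminescence.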

The nature of experiment [8]: p53 small molecule agonists, cell-based qHTS assay (AID 1963582; active = well fitted activation curve with a large enough effect in the signal ratio in the repeat runs, not every such curve was filed as active; the % refers to the signal ratio). The essentials:
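Compounds are pin-transferred in DMSO onto p53RE-bla cells and incubated 16 h at 37 C. The B/G FRET beta-lactamase substrate is then applied for 2 h at RT and fluorescence recorded.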

Experiment [9] has as its target 5-hydroxytryptamine receptor 2A (Homo sapiens) (UniProt P28223). The experiment can be described thus: 5-hydroxytryptamine receptor 2A (HTR2A) small molecule antagonists, cell-based qHTS assay (AID 1963586). Also: nearly all actives have a fitted effect of over 45% in size. The essentials: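 Antagonist-mode intracellular calcium assay: DOI (4 nM) added after 5 min compound pre-incubation at room temperature to dye-loaded HTR2A-CHO cells. Fluorescence followed for 3 min, sampled every second.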

For experiment [10], the target named is Muscarinic acetylcholine receptor M1 (Homo sapiens) (UniProt P11229). The experiment can be described thus: Cholinergic receptor muscarinic 1 (CHRM1) small molecule antagonists, cell-based qHTS assay (AID 1963588). Also: nearly all actives have a fitted effect of over 40% in size. The essentials: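 CHRM1-CHO calcium-flux assay, antagonist mode. Cells were seeded 18 h, dye-loaded 1 h at 37 C and given compound for 5 min at RT, then acetylcholine was added at 50nM. FDSS fluorescence was read 3 min; 15 concentrations, three runs.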

The target is the same in experiment [11]. The experiment can be described thus: Cholinergic receptor muscarinic 1 (CHRM1) small molecule agonists, cell-based qHTS assay (AID 1963589). Also: nearly all actives have a fitted effect of over 35% in size. Also: potency is read from the fitted curve at half-maximal effect. The essentials: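 Each compound was tested at 15 concentrations across three independent runs on dye-loaded CHO cells stably expressing human CHRM1, reading intracellular calcium fluorescence kinetically at 1 sec intervals.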

Experiment [12] is described as follows: cAMP Responsive Elements (CRE) small molecule antagonists, cell-based qHTS assay (AID 1963591; active = well fitted inhibition curve with a large enough effect in the signal ratio in the repeat runs, not every such curve was filed as active; the % refers to the signal ratio). The procedure, abridged: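 Inhibition of NKH477-driven (0.25 uM final) CRE-beta-lactamase signal in HEK293T cells, 3 h compound exposure at 37 °C, detected by FRET substrate fluorescence.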
The target of experiment [13] is Beta-2 adrenergic receptor (Homo sapiens) (UniProt P07550). The experiment can be described thus: Adrenergic beta2 receptor (ADRB2) small molecule antagonists, cell-based qHTS assay (AID 1963592). Also: series mostly up to about 92 µM; nearly all actives have a fitted effect of over 50% in size. The procedure, abridged:
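Cells (CHO, stable ADRB2 overexpression) incubated 18-20hr at 37C; compounds added from DMSO; agonist mix (1nM isoproterenol, 100uM IBMX, 25uM Ro-20-1724) added; 0.5hr RT; d2-cAMP and anti-cAMP-cryptate added; 1hr RT; 665/615 nm read.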

The target is the same in experiment [14]. As to the kind of experiment: Adrenergic beta2 receptor (ADRB2) small molecule agonists, cell-based qHTS assay (AID 1963593).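 Also: CHO cells stably overexpressing human ADRB2.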 The essentials:
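CHO cells stably over-expressing ADRB2 were plated overnight at 37C, then dosed with compounds plus a stimulation mix containing 100uM IBMX and 25uM Ro-20-1724 for 0.5hr at room temperature. cAMP was measured by HTRF competition, 1hr.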

Experiment [15] addresses D(2) dopamine receptor (Homo sapiens) (UniProt P14416). The experiment can be described thus: Dopamine D2 receptor (DRD2) small molecule agonists, cell-based qHTS assay (AID 1963594). Also: nearly all actives have a fitted effect of over 35% in size. The essentials:
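cAMP accumulation in DRD2-HEK293 cells measured by HTRF after 1 h detection; compounds added 10 min before NKH477 (200nM […]) forskolin-analogue stimulation, 30 min at room temperature, with Ro20-1724 present at 0.1 mM final.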

For experiment [16] the target is unchanged. As to the kind of experiment: Dopamine D2 receptor (DRD2) small molecule antagonists, cell-based qHTS assay (AID 1963595; active = well fitted inhibition curve with a large enough effect in the signal ratio in the repeat runs, with a control signal flat; the % refers to the signal ratio). The essentials:
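HEK293 cells stably expressing DRD2, preincubated with 0.1 mM Ro20-1724 and compounds 10 min, were stimulated with 200 nM NKH477 plus 12 nM quinpirole for 30 min at room temperature; cAMP measured by HTRF (665/620 nm).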

For experiment [17], the target named is 5-hydroxytryptamine receptor 2A (Homo sapiens) (UniProt P28223). The experiment can be described thus: 5-hydroxytryptamine receptor 2A (HTR2A) small molecule agonists, cell-based qHTS assay (AID 1963587). Also: nearly all actives have a fitted effect of over 30% in size. Also: potency is read from the fitted curve at half-maximal effect. The essentials: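 Kinetic calcium-flux fluorescence (2 min, 1 sec intervals) after compound addition in agonist mode. HTR2A-CHO cells were cultured 18 h, then dye-loaded 1 h at 37 C.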

The nature of experiment [18]: p53 small molecule agonists, cell-based qHTS assay with human liver microsomes (AID 1963577). The procedure, abridged:
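Compounds act here after metabolic activation: human liver microsomes and NADPH, both at 0.5 mg/mL final, were co-added to p53RE-bla cells. Incubation ran 16 h at 37 C, followed by LiveBLAzer detection.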

The nature of experiment [19]: cAMP Responsive Elements (CRE) small molecule agonists, cell-based qHTS assay (AID 1963590). The procedure, abridged: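 Cell line: CRE-bla HEK 293T; medium DMEM/10% dialyzed FBS/0.1 mM NEAA/1 mM pyruvate/25 mM HEPES; 3 h compound exposure; beta-lactamase FRET readout after 2 h substrate loading at RT.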
Experiment [20] in a line: p53 small molecule agonists, cell-based qHTS assay: qHTS cell viability counter screen (AID 1963581). Also: nearly all actives have a fitted effect of over 45% in size. The essentials:
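In the same plates used for the p53 bla reporter, HCT-116 cells given compounds for 16 h at 37 C received CellTiter-Glo; luminescence was recorded 30 min later at room temperature.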

SMILES strings stand for the structures. Records with an inconclusive call do not appear. The source made the active and inactive calls. Unless noted, calls follow the shape of the full dose curve.

Sequence of Muscarinic acetylcholine receptor M1 (Homo sapiens) (P11229 whole entry, looked up): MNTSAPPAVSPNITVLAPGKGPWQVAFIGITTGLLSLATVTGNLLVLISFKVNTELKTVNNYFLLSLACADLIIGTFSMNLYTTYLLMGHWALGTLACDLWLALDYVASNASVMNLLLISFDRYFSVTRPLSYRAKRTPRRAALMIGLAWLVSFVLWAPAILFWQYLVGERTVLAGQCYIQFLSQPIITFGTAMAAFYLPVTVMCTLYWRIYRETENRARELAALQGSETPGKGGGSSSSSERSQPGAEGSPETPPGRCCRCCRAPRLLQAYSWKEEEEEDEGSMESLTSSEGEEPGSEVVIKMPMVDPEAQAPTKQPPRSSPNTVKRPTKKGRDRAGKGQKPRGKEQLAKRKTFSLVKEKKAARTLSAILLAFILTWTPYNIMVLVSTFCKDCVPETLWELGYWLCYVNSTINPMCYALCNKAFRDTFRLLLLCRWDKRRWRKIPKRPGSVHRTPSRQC
Sequence of Gonadotropin-releasing hormone receptor (Homo sapiens) (P30968 whole entry, looked up): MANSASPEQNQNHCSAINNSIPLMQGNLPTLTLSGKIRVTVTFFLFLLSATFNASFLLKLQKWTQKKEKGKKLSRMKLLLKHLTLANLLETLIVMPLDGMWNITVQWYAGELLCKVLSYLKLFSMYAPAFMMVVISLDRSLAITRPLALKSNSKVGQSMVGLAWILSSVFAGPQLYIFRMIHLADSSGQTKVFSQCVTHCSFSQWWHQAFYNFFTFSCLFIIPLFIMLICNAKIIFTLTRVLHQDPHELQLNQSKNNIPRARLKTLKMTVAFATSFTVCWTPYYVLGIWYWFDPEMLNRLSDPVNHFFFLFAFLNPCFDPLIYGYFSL
Sequence of KiSS-1 receptor (Homo sapiens) (Q969F8 whole entry, looked up): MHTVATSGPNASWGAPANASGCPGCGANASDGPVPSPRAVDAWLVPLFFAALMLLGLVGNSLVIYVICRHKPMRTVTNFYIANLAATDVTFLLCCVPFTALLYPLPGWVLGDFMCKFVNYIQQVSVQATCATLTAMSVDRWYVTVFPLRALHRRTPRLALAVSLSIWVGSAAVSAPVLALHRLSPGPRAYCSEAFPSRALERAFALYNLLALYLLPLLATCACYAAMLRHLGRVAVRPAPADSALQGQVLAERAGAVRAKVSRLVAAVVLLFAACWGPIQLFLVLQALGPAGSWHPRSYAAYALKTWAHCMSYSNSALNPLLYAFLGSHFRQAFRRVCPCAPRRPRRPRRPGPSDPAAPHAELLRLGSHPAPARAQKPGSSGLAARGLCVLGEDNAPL
Sequence of D(2) dopamine receptor (Homo sapiens) (P14416 whole entry, looked up): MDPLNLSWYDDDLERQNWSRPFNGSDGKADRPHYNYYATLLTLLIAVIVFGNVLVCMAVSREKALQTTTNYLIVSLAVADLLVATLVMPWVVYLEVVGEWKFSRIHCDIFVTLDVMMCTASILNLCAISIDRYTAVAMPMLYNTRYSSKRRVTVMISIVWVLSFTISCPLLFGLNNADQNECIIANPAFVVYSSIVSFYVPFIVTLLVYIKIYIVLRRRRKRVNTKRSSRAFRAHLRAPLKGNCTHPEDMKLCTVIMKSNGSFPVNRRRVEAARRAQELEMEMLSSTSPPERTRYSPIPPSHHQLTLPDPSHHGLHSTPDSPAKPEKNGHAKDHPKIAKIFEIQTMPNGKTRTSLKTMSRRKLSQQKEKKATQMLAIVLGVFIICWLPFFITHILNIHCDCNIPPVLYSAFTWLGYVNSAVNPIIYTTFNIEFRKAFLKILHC
Sequence of Beta-2 adrenergic receptor (Homo sapiens) (P07550 whole entry, looked up): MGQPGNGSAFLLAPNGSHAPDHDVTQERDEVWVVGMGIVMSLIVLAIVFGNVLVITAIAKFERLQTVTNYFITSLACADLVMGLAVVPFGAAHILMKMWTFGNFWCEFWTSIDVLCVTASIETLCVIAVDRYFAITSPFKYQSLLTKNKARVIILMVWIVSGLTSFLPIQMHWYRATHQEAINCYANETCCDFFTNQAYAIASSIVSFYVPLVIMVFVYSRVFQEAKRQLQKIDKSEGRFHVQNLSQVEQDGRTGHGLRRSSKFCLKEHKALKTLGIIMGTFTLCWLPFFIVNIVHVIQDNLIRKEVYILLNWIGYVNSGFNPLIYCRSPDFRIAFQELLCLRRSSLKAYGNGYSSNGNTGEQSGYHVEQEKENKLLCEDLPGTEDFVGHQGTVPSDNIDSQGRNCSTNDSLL
Sequence of 5-hydroxytryptamine receptor 2A (Homo sapiens) (P28223 whole entry, looked up): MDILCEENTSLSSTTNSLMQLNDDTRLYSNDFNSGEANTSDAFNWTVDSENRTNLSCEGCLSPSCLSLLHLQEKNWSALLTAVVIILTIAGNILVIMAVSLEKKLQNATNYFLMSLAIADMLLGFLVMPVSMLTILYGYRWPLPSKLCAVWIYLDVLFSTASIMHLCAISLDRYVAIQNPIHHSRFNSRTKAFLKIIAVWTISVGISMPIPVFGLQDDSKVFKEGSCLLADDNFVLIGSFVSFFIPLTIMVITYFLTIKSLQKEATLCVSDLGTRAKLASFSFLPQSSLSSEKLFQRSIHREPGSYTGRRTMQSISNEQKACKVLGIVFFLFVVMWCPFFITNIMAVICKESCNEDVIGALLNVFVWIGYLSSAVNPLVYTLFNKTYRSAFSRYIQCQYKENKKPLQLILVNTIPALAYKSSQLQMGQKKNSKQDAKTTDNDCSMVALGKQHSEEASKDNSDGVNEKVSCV

As to `CCCCCC[C@@H](O)C/C=C\CCCCCCCC(=O)O`, the Potency entry in [1], in experiment [2], in experiment [3], in experiment [4], in experiment [5] and in experiment [6] was “inactive” throughout. Besides, the Potency result in experiment [7], in experiment [8], in experiment [9], in experiment [10], in experiment [11] and in [12] was “inactive” throughout. The Potency entry in [13], in experiment [14], in experiment [15] and in experiment [16] was “inactive” throughout.
Regarding `CCCCCCC(C)OC(=O)COc1nc(F)c(Cl)c(N)c1Cl` (stereo not given), the Potency result in experiment [1], in experiment [2], in experiment [3], in [4], in [5] and in experiment [6] was “inactive” in each case. The Potency result in experiment [8], in experiment [9], in experiment [17], in [10], in [11] and in experiment [13] was “inactive” in each case. The Potency entry in experiment [15] and in experiment [16] was “inactive” throughout.
Regarding `CO[Si](OC)(c1ccccc1)c1ccccc1`, the Potency result in experiment [1], in experiment [2], in experiment [3], in experiment [4], in [18] and in experiment [6] was “inactive” throughout. For the same compound, the Potency entry in experiment [8], in experiment [9], in experiment [17], in [10], in experiment [11] and in experiment [19] was “inactive” throughout. Also, the Potency entry in experiment [12], in experiment [13], in experiment [15] and in experiment [16] was “inactive” throughout.
For the compound `C=CC(=O)Nc1cc2c(Nc3ccc(F)c(Cl)c3)ncnc2cc1OCCCN1CCOCC1`, the Potency entry in experiment [1], in experiment [2], in [3], in experiment [4], in [5] and in experiment [6] was “inactive” each time. For the same compound, the Potency result in experiment [7], in [20], in experiment [8], in experiment [17], in [10] and in experiment [11] was “inactive” in each case. Moreover, the Potency entry in experiment [13] and in [16] was “inactive” each time.
Consider `O=C(Nc1ccc(Cl)cc1)Nc1ccc(Cl)c(C(F)(F)F)c1`, for which the Potency in [1] was 11.9 µM (active). The Potency entry in [2], in [3], in [4], in experiment [5], in experiment [6] and in experiment [7] was “inactive” each time. In addition, the Potency result in [17], in [10], in experiment [11], in experiment [15] and in [16] was “inactive” throughout.
For `Nc1ccc(N)c2c1C(=O)c1ccccc1C2=O`, the Potency entry in [1], in [2], in [3], in [4], in experiment [5] and in experiment [6] was “inactive” throughout. In addition, the Potency entry in experiment [7], in experiment [10], in experiment [11] and in experiment [19] was “inactive” throughout.
With `CCCC(=O)OC[C@@H](OC(=O)CCC)[C@@H](OC(=O)CCC)[C@H](Cn1c2nc(=O)[nH]c(=O)c-2nc2cc(C)c(C)cc21)OC(=O)CCC`, the Potency entry in experiment [1], in experiment [18], in experiment [6], in [7], in [20] and in experiment [9] was “inactive” each time. Moreover, the Potency entry in experiment [10], in [13] and in [16] was “inactive” throughout. Moreover, the Potency in [2] is 7.56 µM (active); in [3], 16.9 µM (active); in experiment [4], 15.1 µM (active); in experiment [17], 23.9 µM (active); in experiment [11], 19 µM (active).
Consider `COC(=O)c1cc(Cl)ccc1[N+](=O)[O-]`, for which the Potency result in experiment [1], in experiment [2], in [3], in experiment [4], in [5] and in experiment [7] was “inactive” throughout. Also, the Potency result in experiment [20], in experiment [8], in experiment [17], in experiment [10], in [19] and in experiment [13] was “inactive” throughout. In addition, the Potency result in [15] and in [16] was “inactive” in each case.
For the compound `NNc1nc(-c2ccc(N)cc2)cs1`, in experiment [1], the Potency was 54.5 µM (active). Besides, the Potency result in experiment [2], in experiment [3], in experiment [4], in experiment [18], in experiment [7] and in experiment [20] was “inactive” throughout. The Potency result in [8], in experiment [9], in experiment [17], in experiment [11], in experiment [19] and in experiment [12] was “inactive” in each case. For the same compound, the Potency entry in experiment [15] and in experiment [16] was “inactive” throughout.
